In PubChem BioAssay (Tox21):
Results filed as inconclusive are left out. The source made the active and inactive calls. Unless noted, the call rests on the fitted dose curve; in most records, active means well fitted curve in the direction sought with a large enough effect in the repeat runs; inconclusive means weak or mixed curves; inactive means no such curve, though single readings can be large; an effect the other way counts as inactive or inconclusive.

Assays:
[1] = molecular target: Retinoic acid receptor RXR-alpha (Homo sapiens) (UniProt P19793); assay: qHTS assay to identify small molecule agonists of the RXR signaling pathway (AID 1159527; calls by dose curve; further: nearly all actives have a fitted effect of over 35% in size)
How it was run: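 Read-out: beta-lactamase FRET ratio (405 nm excitation, 460 and 530 nm emission) after 2 hr substrate loading at room temperature. Cells were RXR-alpha-UAS-bla HEK 293T treated with compounds for 16 hr in 2% charcoal-stripped FBS medium.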

[2] = qHTS assay to identify small molecule agonists of the RXR signaling pathway - cell viability counter screen (AID 1159529); further: nearly all actives have a fitted effect of over 50% in size
How it was run: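 HEK 293T RXRa-bla cells, 2% CS-FBS; 5 h settle; cpd 16 h 37 C, 5% CO2; CellTiter-Glo 30 min RT, luminescence. Tetraoctyl ammonium bromide as positive control.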

[3] = qHTS assay to identify small molecule antagonists of the retinoid acid receptor (RAR) signaling pathway - cell viability counter screen (AID 1159551); further: nearly all actives have a fitted effect of over 35% in size
How it was run: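 In this counter screen, the RARE-luciferase line C3RL4 was exposed for 6 h at 37 C and 5% CO2 to compounds with retinol at 1 uM final. Cellular ATP, read by luminescence, served as the viability measure.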

[4] = qHTS assay to identify small molecule antagonists of the retinoic acid receptor (RAR) signaling pathway (AID 1159552; further: nearly all actives have a fitted effect of over 50% in size)
How it was run: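 Cells of the C3RL4 line were seeded, incubated overnight, then dosed with compounds in DMSO followed immediately by retinol (1 uM final). Six hours later luciferase detection reagent went in; signal was measured after 30 min at RT.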

[5] = qHTS assay to identify small molecule agonists of the retinoic acid receptor (RAR) signaling pathway (AID 1159553); details: C3RL4 RARE luciferase reporter, agonist, 6 h; activation: at 73.3 µM (top of the series)
How it was run: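 In this cell-based screen, 1,000 C3RL4 cells per well were cultured overnight, dosed with test chemicals in DMSO for 6 hr, and assessed for RARE luciferase luminescence.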

[6] = qHTS assay to identify small molecule antagonists of the estrogen related receptor (ERR) signaling pathway from Tox21 library - cell viability counter screen (AID 1224834); further: nearly all actives have a fitted effect of over 30% in size
How it was run: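 Counter screen run in ERR cells (2,000 cells/well): cells pre-incubated 6 h, then treated with compounds for 17.5 h at 37 C. Fluorescence was read 30 min after CellTiter-Fluor addition.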

[7] = molecular target: Luciferin 4-monooxygenase (Photinus pyralis) (UniProt P08659); assay: qHTS assay to identify small molecule inhibitors of firefly luciferase (AID 1224835); further: nearly all actives have a fitted effect of over 25% in size
How it was run: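 Inhibition of purified Photinus luciferase is measured by luminescence. Substrate levels (D-luciferin, ATP) sit at their KM values. Each compound is tested in a concentration series.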

[8] = qHTS assay to identify small molecule agonists of the constitutive androstane receptor (CAR) signaling pathway - cell viability counter screen (AID 1224836); further: nearly all actives have a fitted effect of over 45% in size
How it was run: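 HepG2-CYP2B6-hCAR, 2500 cells/well, 4 h pre-incubation; cpd 15 conc + PK11195 0.75 uM final; 23 h, 37 C/5% CO2; CellTiter-Fluor, fluorescence.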

[9] = qHTS assay to identify small molecule antagonists of the constitutive androstane receptor (CAR) signaling pathway - cell viability counter screen (AID 1224837); further: nearly all actives have a fitted effect of over 45% in size
How it was run: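 CITCO at 50 nM final was added alongside compounds (15 concentrations) to double-stable hCAR/CYP2B6-2.2kb HepG2 cells. Following 23 hr at 37 C, cell viability was quantified by CellTiter-Fluor fluorescence intensity.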

[10] = molecular target: Nuclear receptor subfamily 1 group I member 3 (Homo sapiens) (UniProt Q14994); assay: qHTS assay to identify small molecule antagonists of the constitutive androstane receptor (CAR) signaling pathway (AID 1224838); further: nearly all actives have a fitted effect of over 40% in size
How it was run: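 Inhibition of CITCO-driven (50 nM final) CYP2B6 reporter expression is measured in HepG2 cells stably carrying hCAR. Fifteen compound concentrations are applied for 24 h at 37 C, followed by luciferase luminescence.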

Measured: Potency

Sequence of Retinoic acid receptor RXR-alpha (Homo sapiens) (P19793 whole entry, looked up): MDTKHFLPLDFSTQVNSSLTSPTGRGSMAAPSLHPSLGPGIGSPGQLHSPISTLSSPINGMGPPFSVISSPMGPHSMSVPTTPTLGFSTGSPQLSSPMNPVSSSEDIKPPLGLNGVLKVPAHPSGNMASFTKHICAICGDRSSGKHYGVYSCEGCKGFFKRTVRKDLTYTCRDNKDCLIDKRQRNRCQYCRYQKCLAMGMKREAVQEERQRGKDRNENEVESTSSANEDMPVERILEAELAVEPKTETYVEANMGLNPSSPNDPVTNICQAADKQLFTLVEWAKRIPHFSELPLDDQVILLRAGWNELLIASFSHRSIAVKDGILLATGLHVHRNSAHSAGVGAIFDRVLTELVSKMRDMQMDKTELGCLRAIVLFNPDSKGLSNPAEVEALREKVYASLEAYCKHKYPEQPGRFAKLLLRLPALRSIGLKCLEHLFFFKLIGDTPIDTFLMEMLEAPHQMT
Sequence of Luciferin 4-monooxygenase (Photinus pyralis) (P08659 whole entry, looked up): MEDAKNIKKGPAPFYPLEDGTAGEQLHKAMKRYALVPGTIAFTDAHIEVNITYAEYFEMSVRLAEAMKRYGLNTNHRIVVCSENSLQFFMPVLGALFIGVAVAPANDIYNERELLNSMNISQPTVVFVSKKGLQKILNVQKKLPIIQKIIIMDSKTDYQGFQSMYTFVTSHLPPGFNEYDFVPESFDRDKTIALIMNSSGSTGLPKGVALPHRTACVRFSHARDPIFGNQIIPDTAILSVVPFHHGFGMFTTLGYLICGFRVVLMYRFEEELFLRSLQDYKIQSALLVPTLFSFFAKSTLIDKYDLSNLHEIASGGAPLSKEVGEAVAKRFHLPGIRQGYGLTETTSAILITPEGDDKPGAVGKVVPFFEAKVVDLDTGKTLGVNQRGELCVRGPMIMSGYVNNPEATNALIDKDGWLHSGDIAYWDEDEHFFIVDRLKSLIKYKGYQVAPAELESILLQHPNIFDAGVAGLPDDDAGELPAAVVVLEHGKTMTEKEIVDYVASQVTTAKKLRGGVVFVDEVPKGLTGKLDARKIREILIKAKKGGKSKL
Sequence of Nuclear receptor subfamily 1 group I member 3 (Homo sapiens) (Q14994 whole entry, looked up): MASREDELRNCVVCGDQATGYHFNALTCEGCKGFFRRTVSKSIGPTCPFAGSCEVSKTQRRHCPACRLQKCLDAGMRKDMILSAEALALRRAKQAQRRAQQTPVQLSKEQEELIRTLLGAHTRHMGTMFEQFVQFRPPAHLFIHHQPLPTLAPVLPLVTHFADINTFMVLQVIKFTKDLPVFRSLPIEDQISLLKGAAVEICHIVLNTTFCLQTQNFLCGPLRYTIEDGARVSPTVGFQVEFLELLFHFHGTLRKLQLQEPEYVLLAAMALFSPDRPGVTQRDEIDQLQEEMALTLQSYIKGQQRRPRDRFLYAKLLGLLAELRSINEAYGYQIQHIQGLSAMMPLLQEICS

Cc1cc(C)cc([N+](=O)[O-])c1
not listed: [10]
inactive: all other assays above

CC(=O)OCCCc1ccccc1
not listed: [10]
inactive: all other assays above

Cc1ccccc1OCC1CO1 (stereo not given)
not listed: [10]
inactive: all other assays above

C[C@H](CCC(=O)O)[C@H]1CC[C@H]2[C@@H]3[C@H](O)C[C@@H]4C[C@H](O)CC[C@]4(C)[C@H]3C[C@H](O)[C@]12C
not listed: [10]
inactive: all other assays above

CC(=O)OC(C)c1ccccc1 (stereo not given)
inactive: all assays above

O=C(Oc1ccccc1C(=O)O)c1ccccc1O
not listed: [10]
inactive: all other assays above

Cc1nc2ccccc2c(=O)o1
inactive: all assays above

C=COCCOCCOC=C
inactive: all assays above

Oc1ccccc1Cc1ccccc1O
inactive: all assays above

CCCCCCCCC(=O)OCC
not listed: [10]
inactive: all other assays above

NS(=O)(=O)c1cc2c(cc1Cl)NC(C(Cl)Cl)NS2(=O)=O (stereo not given)
not listed: [10]
inactive: all other assays above

CCCCCCCCCCCCCCCC(=O)NCCO
inactive: all assays above

CCCCC(C)C(=O)O (stereo not given)
not listed: [6] | [10]
inactive: all other assays above

CC(=O)Nc1ccc(C)cc1
not listed: [6] | [10]
inactive: all other assays above

CCCC(C)CC (stereo not given)
not listed: [6] | [10]
inactive: all other assays above

Cn1c(=O)c2c(ncn2CC2OCCO2)n(C)c1=O
not listed: [8]
inactive: all other assays above

CCCO
not listed: [6] | [10]
inactive: all other assays above

CCOC(=O)OCC/C(SC(=O)OCC)=C(\C)N(C=O)Cc1cnc(C)nc1N
not listed: [6] | [10]
inactive: all other assays above

CCCOCCOCCOCCO
not listed: [6] | [10]
inactive: all other assays above
